Compound activity as filed in PubChem BioAssay.
Hits are enriched below; roughly 7.3% of the tested compounds scored in any of these assays.
NPC1 promoter act: activates the NPC1 promoter; AID 485313; Huh7 NPC1 promoter luciferase reporter, 24 h; Potency, µM (top dose mostly 9.22 µM), usual class: activators; 320,000 tested, 2.4% active; also: nearly all actives have a fitted effect of over 60% in size
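Stable NPC1-promoter luciferase Huh7 line; cpd (DMSO) 24 h, 37 °C, 5% CO2; Amplite luciferase reagent 10 min RT; luminescence readout. qHTS format.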
FLuc counter: counter-screen for miR-21 project: firefly luciferase inhibitors or activators; 360,000 tested, 6.9% active; P08659; Potency, µM (series often up to 57.5 µM), actives largely listed as inhibitors; purified FLuc, Km substrates, luminescence inhibition; also: nearly all actives have a fitted effect of over 55% in size
Target sequence (P08659 whole entry, looked up): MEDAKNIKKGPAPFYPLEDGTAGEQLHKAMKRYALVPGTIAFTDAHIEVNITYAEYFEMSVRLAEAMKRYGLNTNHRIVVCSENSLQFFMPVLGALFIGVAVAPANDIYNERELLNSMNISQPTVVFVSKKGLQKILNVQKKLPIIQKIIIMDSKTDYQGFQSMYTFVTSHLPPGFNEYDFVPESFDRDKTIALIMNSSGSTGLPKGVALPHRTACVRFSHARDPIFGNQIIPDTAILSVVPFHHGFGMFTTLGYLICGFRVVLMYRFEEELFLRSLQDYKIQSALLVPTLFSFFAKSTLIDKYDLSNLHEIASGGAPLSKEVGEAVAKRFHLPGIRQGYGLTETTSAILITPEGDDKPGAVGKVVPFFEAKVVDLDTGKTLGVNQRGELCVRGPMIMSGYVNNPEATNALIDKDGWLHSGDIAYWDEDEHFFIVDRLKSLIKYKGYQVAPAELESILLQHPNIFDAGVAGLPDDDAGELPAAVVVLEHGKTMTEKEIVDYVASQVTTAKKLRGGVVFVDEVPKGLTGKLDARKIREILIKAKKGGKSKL
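Purified P. pyralis luciferase (10nM final) with 10uM D-luciferin and 10uM ATP (Km levels) in 50mM Tris acetate pH 7.5, 10mM Mg acetate, 0.01% Tween-20, 0.05% BSA; qHTS 6-point titration, ~60 µM downward; luminescence read.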
Rab9 promoter act: activators of Rab9 promoter; Huh7 Rab9 promoter-luciferase reporter, luminescence, 24 h; Potency, µM (doses to about 9.22 µM), most hits filed as activators; 320,000 tested, 2.8% active; AID 485297; also: nearly all actives have a fitted effect of over 60% in size
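Huh7 reporter line, Rab9 promoter upstream of luciferase. Compound exposure 24 h at 37 °C in reduced-serum medium with 10% FBS. Read-out: luminescence.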
SMN2 splice enh: SMN2 splice variant enhancement; HEK293 SMN2-luciferase splicing reporter, luminescence, 30-36 h; Potency, µM (top dose mostly 46.1 µM), most hits filed as activators; 210,000 tested, 2.8% active; also: nearly all actives have a fitted effect of over 55% in size
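HEK293 cells carry an SMN2 […]–luciferase reporter in which exon 7 inclusion puts luciferase in frame. Cells were plated 10-12 h before compound addition, then incubated 30-36 h at 37C. ONE-Glo luminescence was read; sodium butyrate at 4.5 mM final served as control.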
ELG1 genotoxic: induces genotoxicity in HEK293T cells with luciferase-tagged ELG1. HEK293T ELG1-luciferase reporter, luminescence, 16 h. Potency, µM (doses to about 46 µM), actives largely listed as activators. 330,000 tested, 1.3% active; also: nearly all actives have a fitted effect of over 60% in size
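Step 1: seed 2,000 HEK293T ELG1-luciferase cells per well. Step 2: add compound or DMSO, incubate 16 hr at 37 °C. Step 3: ONE-Glo, 30 min at room temperature, read luminescence.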
KinaseGlo FLuc: blocks Kinase-Glo luciferase, a counter-screen artifact; Kinase-Glo luciferase, ATP luminescence, 8 min; Potency, µM (top dose mostly 38.3 µM), usual class: inhibitors; 200,000 tested, 0.28% active; also: nearly all actives have a fitted effect of over 60% in size
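Luminescence was the read-out, taken after 8-minute incubation at ambient temperature. Luciferase turned over luciferin with 10 uM ATP in imidazole pH 7.2 buffer containing KCl, MgCl2, Tween 20 and BSA.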
Numbers stand for hits; – = inactive; ? = inconclusive; · = no result shown; [ ] = another dose, or the depositor's remark. Calls follow the shape of the dose curve; as a rule, active = well fitted curve in the direction sought with a large enough effect; inconclusive = small, poorly fitted or top-dose-only effect, or another doubt; inactive = no such curve, though single readings can be large; an effect the other way counts as inactive or inconclusive.

SMILES	NPC1 promoter act	FLuc counter	Rab9 promoter act	SMN2 splice enh	ELG1 genotoxic	KinaseGlo FLuc
CCNC(=O)NC(=O)CSc1nnc(-c2c[nH]c3ccccc23)o1	–	–	–	·	–	·
Cc1ccc(-c2nc(-c3ccccc3)no2)cc1	1µM	0.213µM	1.26µM	–	0.651µM	–
Cc1ccc(NC(=O)c2cc(-c3ccco3)on2)cc1C	–	2.69µM	–	–	?	–
O=[N+]([O-])c1ccc(N/N=C/c2cn(Cc3ccc(F)cc3)c3ccccc23)nc1	–	–	–	–	–	–
COCC(C)N=C1NN=C(c2cc(C)n(Cc3ccccc3Cl)c2C)CS1 (stereo unspecified)	?	7.57µM	?	–	?	–
CCN(CC)c1ccc2cc(C(N)=O)c(=N)oc2c1	–	24µM	–	–	?	–
Cc1ccc(-n2c(C)csc2=N)cc1	3.16µM	5.36µM	2µM	11.2µM	5.17µM	–
COc1ccc(-n2c(=S)[nH]c3cc(C(=O)NCCCN4CCCC4=O)ccc3c2=O)cc1	–	–	–	–	–	–
Cc1nn(-c2ccccc2)c(N)c1N=Nc1ccc(Cl)cc1	2.5µM	8.5µM	2µM	22µM	?	–
Cc1cc(OCC(=O)NCCc2cccc(F)c2)c2c(C)cc(=O)oc2c1	–	–	–	·	–	·
O=C(CCl)Nc1cccc(Oc2ccccc2)c1	–	16.9µM	–	–	–	–
CCCCOC(=O)Oc1ccc2c(=O)c(Oc3cccc(C)c3)coc2c1	–	–	–	13µM	–	–
CCc1ccc(NC(=O)c2cnn(-c3ccccc3)c2C)cc1	0.5µM	0.67µM	0.56µM	5.6µM	?	–
CCC(C)NC(=O)CN1C(=O)NC2NC(=O)NC21 (stereo unspecified)	–	–	–	·	–	·
O=C(c1ccc2c(=O)n3c(nc2c1)CCC3)N1CCN(S(=O)(=O)c2cccc(F)c2)CC1	–	–	–	·	–	·
Cc1ccnc(NC(=O)c2ccc(NC(=O)CC3SC(N4CCCC4)=NC3=O)cc2)c1 (stereo unspecified)	–	–	–	·	–	·
O=C1/C(=C\c2ccccc2)SC(=S)N1CCC(=O)N1CCCCC1CCO (stereo unspecified)	–	17µM	–	·	–	·
CCc1cc(C(=O)NC(C)c2ccccc2)no1 (stereo unspecified)	·	–	·	–	·	·
O=C(OCC(=O)N1CCc2ccccc21)c1ccccc1F	–	4.8µM	–	·	–	·
O=C(NC(=S)Nc1ccccc1C(=O)O)c1ccc2ccccc2c1	–	?	–	·	–	·
CCC(C)NC(=O)c1csc2c1CCCCC2 (stereo unspecified)	–	–	–	–	–	–
COCc1ccc(C(=O)N2CCCC(CNC(=O)c3ccc(F)cc3)C2)o1 (stereo unspecified)	–	–	–	·	–	·
Clc1ccc(Nc2ncn[nH]2)c(Cl)c1	–	–	–	–	–	–
CCOCCN(C(=O)c1ccccc1Cl)c1cccc(C)c1C	–	–	–	·	–	·
c1csc(-c2nc3ccccc3s2)c1	2.51µM	2.69µM	3.55µM	·	?	·
SMILES	NPC1 promoter act	FLuc counter	Rab9 promoter act	SMN2 splice enh	ELG1 genotoxic	KinaseGlo FLuc
COc1ccc(/C=N/c2c(-c3ccco3)nc3ccccn23)cc1OC	?	0.426µM	?	–	–	?
O=C(c1ccc(C(F)(F)F)cc1)C1CCCN(C(=O)CCc2ccncc2)C1 (stereo unspecified)	–	–	–	·	–	·
CN(CC(=O)Nc1ccc2c(c1)OCO2)S(=O)(=O)c1cccs1	?	16.9µM	?	·	?	·
O=C(OCC(=O)N1CCCCCC1)c1n[nH]c(=O)c2ccccc12	–	?	–	?	–	–
Cc1ccc(NC(=O)c2cc3ccccc3o2)cc1S(=O)(=O)N(C)C	3.16µM	0.849µM	2.51µM	12.6µM	2.59µM	–
Cc1c(NC(=O)c2ccccc2NC(=O)COc2ccccc2)cccc1C(=O)O	–	–	–	·	–	·
COc1ccc(/C(N)=N/OC(=O)c2ccc3c(c2)OCO3)cc1	?	2.13µM	?	11.2µM	?	–
CCN(CC)S(=O)(=O)c1ccc2oc(Nc3ccccc3)nc2c1	?	15µM	?	·	?	·
Cc1ccc(-c2cc(C(=O)O)c3sc(N4CCCCC4)nc3n2)cc1	–	24µM	–	–	–	–
Cc1ccc(OCCN2C(=O)C(=O)c3cc(C)ccc32)cc1	–	15µM	–	–	?	–
O=C(CCc1nnc(-c2ccc(-c3ccccc3)cc2)o1)NCCc1ccccn1	–	19µM	–	·	?	–
COc1ccc2occ(C(=O)c3coc4ccc(O)c(CN(C)C)c34)c2c1	–	–	–	–	–	–
COCCSc1nnc(NC(=O)c2ccc([N+](=O)[O-])cc2)s1	–	?	–	–	–	–
COc1ccc(CCN(C)C(=O)CN2C(=O)NC3(CCCCCC3)C2=O)cc1OC	–	–	–	·	–	·
c1ccc2c(c1)oc1c(N3CCN(Cc4ccc5c(c4)OCO5)CC3)ncnc12	–	16.9µM	–	–	18.4µM	–
CCOC(=O)c1cc(-c2cc(OC)c(OC)c(OC)c2)nc2c1c(=O)[nH]c(=O)n2Cc1ccccc1	–	–	–	?	8.2µM	–
Cc1nc2ccccn2c1C(=O)NN	–	–	–	·	–	·
Cc1ccc(CCNC(=O)c2ccc3nc(N4CCC(C)CC4)sc3c2)cc1	·	–	·	–	·	·
COc1ccc(-c2cc3ccc(OCc4nn[nH]n4)cc3oc2=O)cc1OC	–	15.1µM	–	–	–	–
CCOc1cc(C(=O)OCC(=O)Nc2ccc(F)cc2Cl)ccc1OCC(=O)N1CCOCC1	–	–	–	·	–	·
COc1ccc(OCC(=O)Nc2cccc(C(C)=O)c2)cc1	–	?	–	–	–	–
O=C(Nc1cccc(O)c1)c1cc(-c2ccccc2Cl)on1	?	0.38µM	–	·	?	·
CC(C)CCNC(=O)C1CCN(c2nnc(-n3cccc3)s2)CC1	–	–	–	–	–	–
COCCCNC(=O)c1[nH]c2cc(OC)ccc2c1Sc1ccc(C)cc1	·	–	·	·	·	·
O=C(CN1C(=O)S/C(=C\C=C\c2ccccc2)C1=O)NC1CCS(=O)(=O)C1 (stereo unspecified)	2.5µM	5.4µM	2.8µM	·	–[9.26 µM]	·
SMILES	NPC1 promoter act	FLuc counter	Rab9 promoter act	SMN2 splice enh	ELG1 genotoxic	KinaseGlo FLuc
CCSc1nnc(-c2c[nH]c3ccccc23)o1	3.2µM	19µM	4µM	·	?	·
NC(=O)N/N=C/c1ccccc1OC(=O)c1ccccc1Br	–	27µM	–	–	–	–
O=C(Nc1nc(-c2ccccn2)cs1)C1COc2ccccc2O1 (stereo unspecified)	–	?	–	–	?	–
COCCC(=O)N1CCC(Oc2ccc(C(=O)NCCC3=CCCCC3)cc2)CC1	–	–	–	·	–	·
O=C(Nc1ccccc1)c1ccccc1NC(=O)C1CCCCC1	–	–	–	–	–	–
CC(=O)CCC(=O)N1CCCC(CNC(=O)c2ccc(-c3ccccc3)cc2)C1 (stereo unspecified)	–	10.7µM	–	·	–	–
Cc1ccc(-c2nnc(SCCC(=O)N3CCOCC3)o2)cc1	–	19µM	–	–	–	–
